ERa SRC1 inh: ER-alpha (human) coactivator binding inhibition. TR-FRET ER-alpha LBD / SRC-1 peptide, estradiol-bound. AID 629. actives 1.7% (n = 86,000). P03372. inhibition, % at 25.6 µM; in the data active means inhibition above about 50%;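 further: 0% = receptor plus peptide control and 100% = peptide only without receptor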
EphB4 antag: antagonists of human EphB4-ephrin-B2 interaction; EphB4 LBD / TNYL-RAW-Alexa532 peptide, fluorescence polarization; inhibition, % at 7 µM; actives 0.15% (n = 97,000);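 active means inhibition above the screen-wide mean inhibition plus 3 SD, cut at about 15% in these data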;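 further: 0% = DMSO wells and 100% = excess unlabeled TNYL-RAW peptide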
ERa coact pot: ER-alpha (human) coactivator binding potentiation | P03372 | TR-FRET ERalpha-LBD/SRC-Cy5 coactivator binding, 2 h; 100 = basal binding, no effect | coactivator binding (% of control), % at 25.6 µM | actives 1.3% (n = 86,000) | AID 639; in the data active means activity above about 200%;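 further: binding measured in presence of low estradiol as agonist stimulus; 0% = peptide alone without receptor and 100% = receptor with peptide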
ERb coact inh: ER-beta (human) coactivator binding inhibition | Q92731 | TR-FRET ER-beta LBD / SRC1-Cy5 peptide binding; receptor agonist-loaded with 1 µM estradiol | inhibition, % at 25.6 µM | actives 1.3% (n = 86,000) | AID 633;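 active means compounds whose percent inhibition of the receptor-coactivator binding signal exceeds about 50% in the single-dose screen, limit read from the data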;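 further: 0% = receptor plus peptide wells without compound and 100% = peptide-only wells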
Target sequence (Q92731 whole entry, looked up, the tested form may be a part): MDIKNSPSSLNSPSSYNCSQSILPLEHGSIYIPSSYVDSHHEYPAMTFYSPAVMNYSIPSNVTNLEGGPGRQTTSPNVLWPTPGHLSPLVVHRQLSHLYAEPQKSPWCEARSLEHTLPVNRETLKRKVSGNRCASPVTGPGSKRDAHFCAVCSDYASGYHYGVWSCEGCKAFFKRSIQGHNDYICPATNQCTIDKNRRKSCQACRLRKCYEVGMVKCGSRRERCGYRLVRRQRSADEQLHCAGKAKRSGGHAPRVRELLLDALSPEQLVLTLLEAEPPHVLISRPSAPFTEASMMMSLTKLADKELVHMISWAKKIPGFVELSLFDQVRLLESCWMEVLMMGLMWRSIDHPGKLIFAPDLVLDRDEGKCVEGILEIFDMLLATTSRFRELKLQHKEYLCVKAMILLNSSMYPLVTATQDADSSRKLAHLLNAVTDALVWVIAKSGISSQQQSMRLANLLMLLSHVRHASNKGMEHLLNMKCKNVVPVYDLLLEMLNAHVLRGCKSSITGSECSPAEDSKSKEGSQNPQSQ
* hit, by the source's call; [ ] = another dose, or the depositor's remark. Shown are actives, neighbours in structure and some others; about 2.8% of the full set was active somewhere.

CC(=O)O[C@@H]1[C@@H](OC(C)=O)[C@H](n2ccc3cc([N+](=O)[O-])ccc32)OC[C@@H]1OC(C)=O was read as ERa SRC1 inh -8.6, EphB4 antag -2.9, ERa coact pot 92.2 and ERb coact inh 0.8.
Cc1cc(C)nc(N2CCC(C(=O)NCc3ccccc3)CC2)n1 was read as ERa SRC1 inh 2.1, EphB4 antag -0.3, ERa coact pot 120.9 and ERb coact inh -4.5.
`CC(C)C1(C)C(=O)N=C2c3ccccc3C(=O)N21` (stereo not given) gave ERa SRC1 inh -9.1, EphB4 antag -1.9, ERa coact pot 103.7 and ERb coact inh -1.4.
Screening NS(=O)(=O)c1ccc(NCc2cc(Cl)ccc2OCc2ccccc2F)cc1 returned EphB4 antag -1.2.
Screening Cc1[nH]c(=O)[nH]c(=O)c1NC(=O)c1cccs1 returned ERa SRC1 inh 86.5*[fluorescence artefact?], EphB4 antag 6.0, ERa coact pot 101.6 and ERb coact inh -5.7.
`CC1CN(c2nc3ccccn3c(=O)c2/C=C(\C#N)S(=O)(=O)c2ccccc2)CC(C)O1` (stereo not given) gave ERa SRC1 inh -2.0, EphB4 antag 0.4, ERa coact pot 108.4 and ERb coact inh -0.3.
For O=C1CCC(=O)N1c1ccccc1-c1ccccc1 the results were ERa SRC1 inh -4.1, EphB4 antag 9.1, ERa coact pot 117.5 and ERb coact inh 0.2.
Screening O=C(NCc1ccco1)c1cc(-c2ccc3c(c2)OCO3)on1 returned ERa SRC1 inh 25.6, EphB4 antag 3.9, ERa coact pot 260.5*[fluorescence artefact?] and ERb coact inh 10.6.
Cc1nc(SCC(=O)NCc2ccccc2)c2oc3ccccc3c2n1 was read as ERa SRC1 inh -0.4, EphB4 antag -1.4, ERa coact pot active[fluorescence artefact?] and ERb coact inh -12.3.
O=c1oc2c(CN3CCCCC3)c(O)ccc2cc1-c1nc2ccccc2[nH]1 was read as ERa SRC1 inh 4.7, ERa coact pot 130.4 and ERb coact inh 5.0.
`Cc1ccnc(NS(=O)(=O)c2ccc(NC(=O)Cc3cccs3)cc2)n1` gave ERa SRC1 inh 66.8*, EphB4 antag 6.6, ERa coact pot 48.7 and ERb coact inh 61.7*.
Screening C=CCn1c(SCc2cc(=O)n3ccsc3n2)nnc1C1CCCCC1 returned ERa SRC1 inh 81.5*[fluorescence artefact?], EphB4 antag 2.7, ERa coact pot 75.5 and ERb coact inh 55.5*[fluorescence artefact?].
COc1ccc(Oc2ncnc3c2oc2ccc(Br)cc23)cc1 was read as ERa SRC1 inh 42.6, ERa coact pot 415.6* and ERb coact inh 30.4.
Brc1ccc(-c2nnc(-c3cccnc3)c3conc23)cc1 was read as ERa SRC1 inh 69.4*, EphB4 antag -1.4, ERa coact pot 82.1 and ERb coact inh 24.9.
Screening CCCCOC(=O)c1c(C)oc2ccc(NS(=O)(=O)c3ccc4c5c(cccc35)C(=O)N4)cc12 returned ERa SRC1 inh 44.9, EphB4 antag -9.3, ERa coact pot 54.4 and ERb coact inh 53.2*.
For COc1ccc(OC)c(NC(=O)C2CCN(Cc3cnn(-c4ccccc4)c3-n3cccc3)CC2)c1 the results were ERa SRC1 inh -3.8, EphB4 antag -1.7, ERa coact pot 214.5* and ERb coact inh -8.7.
For O=C(CSc1ncccc1-c1nc2ccccc2[nH]1)N1CCN(c2ccccc2F)CC1 the results were ERa SRC1 inh -8.9, EphB4 antag 2.9, ERa coact pot 223.4* and ERb coact inh 4.1.
O=C(Nc1ccc2nn(-c3ccccc3)nc2c1)c1ccc(Br)o1 was read as ERa SRC1 inh 55.6*, ERa coact pot 206.6* and ERb coact inh 38.6.
Screening CC(CNC(=O)C1CCCCC1C(=O)O)c1ccccc1 (stereo not given) returned ERa SRC1 inh 0.7, EphB4 antag 3.5, ERa coact pot 93.6 and ERb coact inh 9.7.
O=C(Nc1ccccc1)c1ccc(NC2CCCCC2)c(S(=O)(=O)N2CCOCC2)c1 was read as ERa SRC1 inh -0.5, EphB4 antag -0.3, ERa coact pot 111.1 and ERb coact inh 6.6.
`CC(=O)Nc1ccc(Sc2ncccc2C(=O)Nc2ccc(F)cc2)cn1` gave EphB4 antag -4.3.
`Cc1nn(CCc2nc(-c3ccco3)cs2)c2[nH]c(=O)cc(C(F)(F)F)c12` gave ERa SRC1 inh 40.5, ERa coact pot 57.4 and ERb coact inh 38.9.
COc1ccc(-c2nnc3sc(-c4ccc(Br)o4)nn23)cc1OC was read as ERa SRC1 inh 61.6*, ERa coact pot 138.9 and ERb coact inh 28.9.
For COc1ccc2nc(NC(=O)C3CCCN(S(=O)(=O)c4c(C)noc4C)C3)sc2c1 (stereo not given) the results were ERa SRC1 inh -0.7, ERa coact pot 128.5 and ERb coact inh 83.5*[fluorescence artefact?].

From PubChem BioAssay
